# Assay outcomes: PubChem, National Center for Advancing Translational Sciences (NCATS)
# G9a block: qHTS Assay for Inhibitors of Histone Lysine Methyltransferase G9a | G9a H3K9 monomethylation, AlphaScreen, 2 h | Potency, µM (series often up to 102 µM), for the others: at the top dose activity, negative = inhibition, hits mostly inhibitors | hit rate 8.8% among 350,000 | AID 504332, 2011; also: potency is read from the fitted curve at half-maximal effect; % is scaled to controls: 0 for no effect and ±100 for the full control effect; nearly all actives have a fitted effect of over 75% in size
#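 Step 1: enzyme (final 20 nM) with compound, 15 min RT. Step 2: substrate peptide 500 nM and SAM 20 uM, 2 h RT. Step 3: anti-H3K9me1 antibody and AlphaScreen beads, 10 min, then plate read.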
# L3MBTL1 inh: qHTS Assay for the Inhibitors of L3MBTL1; AlphaScreen L3MBTL1–H3K9me1 peptide binding; hit rate 0.66% among 230,000; Potency, µM (highest dose often 57.1 µM), for the others: at the highest dose activity, negative = inhibition, most hits filed as inhibitors; Lethal(3)malignant brain tumor-like protein 1 (Homo sapiens), Q9Y468; also: potency is read from the fitted curve at half-maximal effect; % is scaled to controls: 0 for no effect and ±100 for the full control effect; nearly all actives have a fitted effect of over 60% in size
#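 L3MBTL1 (50 nM) pre-complexed 30 min with biotinylated H3(1-15)K9me1 peptide (75 nM), then compounds added for 30 min at room temperature; AlphaScreen streptavidin donor/nickel chelate acceptor beads (10 ug/mL final) read after 30 min dark incubation.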
# HP1b binding inh: HTS for Inhibitors of HP1-beta Chromodomain Interactions with Methylated Histone Tails; Chromobox protein homolog 1 (Homo sapiens), P83916; AlphaScreen HP1-beta / biotin-H3K9me3 peptide binding; Potency, µM (highest dose often 114 µM), for inactives: at the top dose activity change, negative = inhibition, most hits filed as inhibitors; hit rate 0.56% among 390,000; also: potency is read from the fitted curve at half-maximal effect; nearly all actives have a fitted effect of over 70% in size
#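 HP1-beta protein (50 nM final) preincubated 30 min at room temperature with biotinylated H3(1-18)K9me3 peptide (50 nM) in PBS pH 7.4, 0.01% Tween-20, then compound added for 30 min. AlphaScreen streptavidin donor/nickel chelate acceptor beads (10 ug/mL final), 30 min dark, luminescence read.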
# PI5P4K alpha inh: qHTS for Inhibitors of phosphatidylinositol 5-phosphate 4-kinase (PI5P4K); Phosphatidylinositol 5-phosphate 4-kinase type-2 alpha (Homo sapiens), P48426; PI5P4Kalpha enzyme, ADP-Glo luminescence, 60 min; active compounds read low; max response, %; hit rate 1.2% among 330,000; active = max response of -50% or lower; inconclusive = between -30% and -50%; inactive = -30% or higher; also: value at the top dose of about 77 µM; % is scaled to controls: 0 for no effect and ±100 for the full control effect
#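 Quantitative HTS of the MLSMR library against PI5P4Kalpha with substrate. ATP added last at 5 microM final; room temperature, 60 minutes. Remaining ATP depleted, ADP converted and read as luminescence.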
# BAZ2B inh: qHTS Assay for Inhibitors of BAZ2B; Bromodomain adjacent to zinc finger domain protein 2B (Homo sapiens), Q9UIF8; AlphaScreen BAZ2B-H3K14Ac peptide displacement; Potency, µM (series often up to 114 µM), for inactives: at the highest dose activity change, negative = inhibition, hits mostly inhibitors; hit rate 4.4% among 360,000; also: potency is read from the fitted curve at half-maximal effect; % is scaled to controls: 0 for no effect and ±100 for the full control effect; nearly all actives have a fitted effect of over 60% in size
#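 AlphaScreen displacement: compounds (up to 110uM) incubated 30 min at room temperature with a preformed 50 nM BAZ2B/50 nM biotinylated H3K14Ac peptide complex in PBS pH 7.4 with Tween-20. Donor and acceptor beads at 10 ug/mL final added, 20 min light-protected before reading.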
# JMJD2A Tudor inh: qHTS Assay for Inhibitors of JMJD2A-Tudor Domain; AlphaScreen JMJD2A-Tudor / H3K4me3 peptide binding; Potency, µM (highest dose often 114 µM), for the others: at the highest dose activity change, negative = inhibition, actives largely listed as inhibitors; hit rate 4.4% among 390,000; AID 504339, 2011; also: potency is read from the fitted curve at half-maximal effect; % is scaled to controls: 0 for no effect and ±100 for the full control effect; nearly all actives have a fitted effect of over 50% in size
# Starred values were filed as active, the others as inactive; ? = inconclusive; . = no result given; [ ] = another dose, or the depositor's remark. Shown are actives, neighbours in structure and some others; about 11% of the full set was active somewhere. Unless noted, calls follow the shape of the dose curve; as a rule, active = well fitted inhibition curve with a large enough effect; inconclusive = small, poorly fitted or top-dose-only effect; inactive = no such curve, though single readings can be large or run the other way.
SMILES,G9a block,L3MBTL1 inh,HP1b binding inh,PI5P4K alpha inh,BAZ2B inh,JMJD2A Tudor inh
CCOC(=O)NC1(Nc2ccc(Cl)cn2)Oc2ccccc2O1,6.3µM*,11µM*,.,.,?,.
CN(C)c1ccc(-c2nccc(NCc3cccs3)n2)cc1,17%[0.501 µM],.,.,.,.,.
COc1ccc(CNCCC(c2ccccc2)c2ccc3c(c2)OCO3)cc1 (stereo not drawn),20µM*,20%,16%,.,?,-31%
CCc1cccc(CC)c1NC(=S)NCCc1c(C)[nH]c2ccc(C)cc12,40µM*,-21%,-22%,1,28µM*,32µM*
N#Cc1c(NC(=O)CCCC(=O)O)sc2c1CCCCC2,29%[59 µM],34%,10%,1,23%,0%
O=C(Nc1ccc(F)cc1)c1cccc(N2C(=O)C3C4CCC(C4)C3C2=O)c1 (stereo not drawn),3.2µM*,5%,27%,11,-1%,18%
C[C@H](NS(=O)(=O)OCC(Cl)(Cl)Cl)C1CC1c1ccccc1 (stereo partly drawn),?,-4%,-17%,-16,?,45µM*
Cc1ccc(C(=O)C[n+]2ccc(Cc3ccccc3)cc2)cc1,45µM*,12%,33%,-3,-14%,0%
CCOc1ccc(-c2ccc(/C=C3/C(=N)N4C=CSC4=NC3=O)o2)c([N+](=O)[O-])c1,?,3%,-12%,-10,-2%,?
CN(C)c1ccc(-c2ccc3ncnc(N(C)Cc4ccco4)c3c2)cc1,-14%[0.501 µM],.,.,.,.,.
Cc1ccc(C(=O)N2CCN(c3cc4c(cc3[N+](=O)[O-])n(C)c(=O)n4C)CC2)cc1,-36%,4%,9%,.,50µM*,-8%
S=c1sc2c(N3CCN(Cc4ccccc4)CC3)ncnc2n1-c1ccccc1,-3%,.,6%,0,-7%,5%
Cc1nc(SCC(=O)c2cccc([N+](=O)[O-])c2)n[nH]1,?,5%,?,-63*,-8%,40µM*
CCOC(=O)c1c(C)[nH]c(C)c1S(=O)(=O)N1CCCC(C(=O)N2CCN(c3cccc(C)c3C)CC2)C1 (stereo not drawn),-16%[59 µM],.,-14%,.,?,?
CCC(CC)c1nnc(NC(=O)c2cc(C(=O)OC)cc([N+](=O)[O-])c2)s1,8.9µM*,-9%,-9%,-6,-31%,-22%
COC(=O)C1=C(C)N(CC(C)C)C(=O)/C1=C\c1cccs1,40µM*,.,16µM*,21,50µM*,45µM*
CCOc1ccc(N2CC(C(=O)Nc3nnc(Cc4ccc(OC)cc4)s3)CC2=O)cc1 (stereo not drawn),10µM*,.,8%,-26,3%,-13%
CN(C)c1ccc(C=C2SC(=S)N(Cc3ccco3)C2=O)cc1,.,.,.,-16,.,.
CCCCCCCC1(C)NC(=O)NC1=O (stereo not drawn),.,10%,11%,0,3%,-10%
Cc1cc(C)c(C)c(OCCn2ccnc2)c1,?,-12%,41%,0,-39%,-25%
Cc1ccc(NC(=O)CSc2nc3ccc(Nc4nc(N5CCOCC5)nc(N5CCOCC5)n4)cc3s2)cc1,35µM*,.,17%,-6,-20%,-18%
Cc1ccc(S(=O)(=O)Nc2nc3ccccc3nc2NCC2CCCO2)cc1 (stereo not drawn),-5%,6%,24%,-6,1%,-5%
COc1ccc(NC(=O)C2C3C=CC(C3)C2C(=O)O)cc1 (stereo not drawn),3%,3%,38%,3,-13%,-16%[11.4 µM]
Cc1ccc(NC(=O)CS(=O)CC(=O)N(c2ccc(C)cc2)C(C)C(=O)NC2CCCCC2)cc1 (stereo not drawn),18µM*,-3%,41%,6,16%,-3%
Cc1sc(-c2ccccn2)nc1OC(=O)c1ccc(Cl)c(Cl)c1,40µM*,4%,19%,.,-1%,-4%
SMILES,G9a block,L3MBTL1 inh,HP1b binding inh,PI5P4K alpha inh,BAZ2B inh,JMJD2A Tudor inh
OCCCn1c(-c2ccc(F)cc2)csc1=Nc1ccc(F)cc1,16µM*,.,?,.,45µM*,40µM*
O=C1C2C3C=CC(CC3)C2C(=O)N1c1ccc([N+](=O)[O-])cc1 (stereo not drawn),32µM*,2%,19%,1,-4%,-6%
COc1ccc2ccccc2c1CN(C)Cc1ccccc1,-7%[0.501 µM],-4%[2.29 µM],14%,-5,?,28µM*
O=C(/C=C/c1ccc(Cl)cc1)c1cccnc1,45µM*,.,24%,-2,-8%,-8%
CCC(=O)Nc1sc(Cc2ccc3c(c2)OCO3)c(C)c1C(N)=O,10µM*,.,-32%,-20,-32%,-23%
CC(C)Cc1cc(C(=O)Nc2sc3c(c2C#N)CCCC3)no1,-33%,79%,31%,0,49%,19%
O=C(CCC1N=C2c3ccccc3N=C(SCC(=O)Nc3ccc(F)cc3)N2C1=O)NCc1ccco1 (stereo not drawn),4%[59 µM],.,46%,.,3%,-20%
CC(C)C(=O)Nc1ccc(C(=O)NNC(=O)CCCOc2ccc(Cl)cc2Cl)cc1,-44%,-3%,6%,.,-5%,-25%
CC(C)C1Cc2c(C#N)c(N)sc(=S)c2CO1 (stereo not drawn),7.9µM*,.,?,1,?,50µM*
O=c1c(-c2ccccc2)nc2cnc(N3CCOCC3)nc2n1CCc1ccccc1,22%[0.501 µM],.,.,.,.,.
Cc1sc(NC(=O)Cc2ccc3c(c2)OCO3)nc1-c1ccc2c(c1)CCN2C(=O)c1ccc(F)cc1,40µM*,-14%,-19%,-13,-10%,?
Cc1onc(-c2ccccc2)c1C(=O)Nc1ccc(S(=O)(=O)N2CCOCC2)cc1,50µM*,.,-2%,2,5%,-9%
CCOc1ccc(-n2c(=O)c3c4c(sc3n(CC(=O)Nc3cccc(C(F)(F)F)c3)c2=O)CCCCC4)cc1,3%[59 µM],.,29%,.,-2%,-7%
O=C(CCCCn1c(=O)[nH]c2ccsc2c1=O)NCc1ccc2c(c1)OCO2,24%,10%,39%,-2,11%,0%
N/C(Cn1cncn1)=N\NC(=O)C(=O)Nc1ccc(Cl)cc1Cl,-3%[12.7 µM],11%,28%,-1,10%,-24%
COc1cc(CNCCN2CCOCC2)ccc1OCc1ccccc1Cl,.,-2%,16%,-1,-10%,-21%
O=C(O)c1ccc2[nH]c3c(c2c1)CCCC3,-4%[59 µM],-9%,9%,-14,-10%,-15%
